Composite z-score and z-score data for five molecules are collected here from PubChem BioAssay.

A short description of assay [1]: compounds binding Alexa647 anti-His antibody – biochemical, small-molecule microarray, 635 nm fluorescence, artefact control for SMM control protein annotation, primary screen (AID 1128).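 Note: score merges feature fluorescence with signal-to-noise for each printed compound spot.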 To be noted: higher = more signal.
The test system of assay [2] is Human papillomavirus type 1a E7 protein (residues 1-88). As to the kind of experiment: HPV1a E7 small-molecule binders, primary screen, biochemical, small-molecule microarray, residues 1-88, 635 nm (AID 1129). To be noted: small-molecule microarray binding, fluorescence 635 nm; higher = more signal.
In assay [3] the target is Focal adhesion kinase 1 (Homo sapiens) (UniProt Q05397). Nature of the assay: PTK2 protein binding on printed compound slides – biochemical, small-molecule microarray, 635/667 nm fluorescence, BSA, DTT, primary screen (AID 1130).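 Note: composite of spot emission at 667 nm and signal to noise over triplicate slides.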 To be noted: 635 nm fluorescence, higher = more signal.
Sequence of Focal adhesion kinase 1 (Homo sapiens) (Q05397 whole entry, looked up): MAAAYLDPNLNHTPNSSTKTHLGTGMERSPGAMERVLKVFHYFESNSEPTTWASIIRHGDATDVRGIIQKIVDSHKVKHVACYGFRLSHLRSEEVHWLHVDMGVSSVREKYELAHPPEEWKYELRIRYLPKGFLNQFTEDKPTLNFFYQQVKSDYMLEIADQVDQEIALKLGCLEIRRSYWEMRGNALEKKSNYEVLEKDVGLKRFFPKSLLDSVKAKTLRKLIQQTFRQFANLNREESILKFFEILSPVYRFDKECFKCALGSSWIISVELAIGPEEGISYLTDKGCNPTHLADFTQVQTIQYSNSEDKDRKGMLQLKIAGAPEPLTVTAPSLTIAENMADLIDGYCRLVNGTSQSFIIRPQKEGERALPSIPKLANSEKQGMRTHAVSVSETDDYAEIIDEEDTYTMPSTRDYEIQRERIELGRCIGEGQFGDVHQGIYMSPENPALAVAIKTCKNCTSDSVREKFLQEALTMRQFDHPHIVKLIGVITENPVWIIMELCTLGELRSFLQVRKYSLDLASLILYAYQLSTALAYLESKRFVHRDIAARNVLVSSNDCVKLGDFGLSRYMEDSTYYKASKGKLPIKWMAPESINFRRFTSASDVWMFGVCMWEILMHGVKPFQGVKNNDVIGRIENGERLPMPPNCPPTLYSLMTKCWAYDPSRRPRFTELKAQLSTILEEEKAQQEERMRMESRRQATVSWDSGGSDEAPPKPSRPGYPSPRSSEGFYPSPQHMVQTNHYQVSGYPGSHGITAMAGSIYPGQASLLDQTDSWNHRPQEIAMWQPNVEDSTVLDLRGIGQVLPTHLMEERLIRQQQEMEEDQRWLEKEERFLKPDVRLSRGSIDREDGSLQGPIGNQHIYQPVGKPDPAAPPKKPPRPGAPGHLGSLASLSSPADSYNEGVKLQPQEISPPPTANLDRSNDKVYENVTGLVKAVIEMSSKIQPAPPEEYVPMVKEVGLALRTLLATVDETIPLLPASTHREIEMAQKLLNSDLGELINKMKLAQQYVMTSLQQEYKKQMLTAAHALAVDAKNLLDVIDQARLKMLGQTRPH
Assay [4] deals with Fibrinogen (Alexa647-labelled). As to the kind of experiment: Alexa647-fibrinogen binding to printed small molecules – biochemical, small-molecule microarray, 635/667 nm fluorescence, artefact control for SMM control-protein annotation, profiling panel (AID 1131).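 Note: z-score merges 667 nm fluorescence with per-spot signal-to-noise over triplicate slides.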 The conditions noted are these: fibrinogen-A647 binding fluorescence, higher = more signal.
The target of assay [5] is Follistatin (Homo sapiens) (UniProt P19883). As to the kind of experiment: FST protein binding to printed compounds – biochemical, small-molecule microarray, 635/667 nm fluorescence, primary screen (AID 1132). The conditions noted are these: 635 nm fluorescence, higher = more signal.
Sequence of Follistatin (Homo sapiens) (P19883 whole entry, looked up): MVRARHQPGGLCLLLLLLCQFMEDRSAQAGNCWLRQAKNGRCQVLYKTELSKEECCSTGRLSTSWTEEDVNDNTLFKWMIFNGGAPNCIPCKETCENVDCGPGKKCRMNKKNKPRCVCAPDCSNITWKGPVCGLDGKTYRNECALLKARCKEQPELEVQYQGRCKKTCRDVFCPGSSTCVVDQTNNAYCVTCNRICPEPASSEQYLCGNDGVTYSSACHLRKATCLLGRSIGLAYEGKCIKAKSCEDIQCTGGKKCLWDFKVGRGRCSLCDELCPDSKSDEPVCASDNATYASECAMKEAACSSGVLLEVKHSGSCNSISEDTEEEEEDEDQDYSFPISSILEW
In assay [6] the target is Fibroblast growth factor 2 (Homo sapiens) (UniProt P09038). As to the kind of experiment: basic fibroblast growth factor binding to printed compounds – biochemical, small-molecule microarray, 635/667 nm fluorescence, primary screen (AID 1133). To be noted: FGF2, fluorescence 635/667, higher = more signal.
Sequence of Fibroblast growth factor 2 (Homo sapiens) (P09038 whole entry, looked up): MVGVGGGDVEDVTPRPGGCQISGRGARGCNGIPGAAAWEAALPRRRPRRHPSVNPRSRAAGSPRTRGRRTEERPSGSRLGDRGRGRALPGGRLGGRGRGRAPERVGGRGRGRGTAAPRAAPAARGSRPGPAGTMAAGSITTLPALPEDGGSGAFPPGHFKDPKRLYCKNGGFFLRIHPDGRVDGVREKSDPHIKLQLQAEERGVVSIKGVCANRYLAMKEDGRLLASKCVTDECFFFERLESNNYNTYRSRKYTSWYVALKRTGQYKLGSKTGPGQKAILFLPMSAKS
Assay [7] in a line: JC-1 mitochondrial potential readout, lung cancer cells – cell-based, A549, JC-1 fluorescence, basal, 24 h, 100 nL, profiling panel (AID 1138).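 Note: A549 lung adenocarcinoma cells under basal conditions with no added stimulus; test concentration not given here.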 To be noted: higher = more signal.
The subject of assay [8] is Lefty1. Nature of the assay: Lefty1 protein binding to printed compounds – biochemical, small-molecule microarray, 635/667 nm fluorescence, primary screen (AID 1139). The conditions noted are these: fluorescence 635/667, higher = more signal.
The test system of assay [9] is wheat germ agglutinin (Triticum aestivum), Alexa647-labelled. As to the kind of experiment: Alexa647-WGA lectin binding to printed small molecules – biochemical, small-molecule microarray, 635/667 nm fluorescence, artefact control for SMM control-protein annotation, profiling panel (AID 1140).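 Note: score merges 667 nm feature emission with signal to noise over triplicate slides.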 To be noted: WGA-A647 binding, 635 nm fluorescence, higher = more signal.
Assay [10] addresses Luciferin 4-monooxygenase (Photinus pyralis) (UniProt P08659). Nature of the assay: inhibition of purified Photinus pyralis luciferase – biochemical, luminescence, purified enzyme, 2006 set, primary screen (AID 1141).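 Note: cell-free assay with purified firefly luciferase at 100 ng per well in PBS; test concentration not given here.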 The conditions noted are these: purified firefly luciferase, SteadyGlo luminescence, 30 min; higher = more signal, called active from +8 up or from −8 down.
Assay [11] deals with Wnt5a (protein binding on small-molecule microarray). As to the kind of experiment: small molecules binding Wnt5a protein – biophysical, small-molecule microarray, 635/667 nm fluorescence, primary screen (AID 1142).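 Note: fluorescence read at 667 nm with signal to noise per printed feature.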 To be noted: 635 nm fluorescence, higher = more signal.
Assay [12] in a line: ATP-based viability of Huh7 replicon cells – cell-based, CellTiter-Glo luminescence, basal, 48 h, cytotoxicity control for HCV replication inhibitor project, primary screen (AID 1143).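 Note: Huh7 hepatoma cells carrying a hepatitis C replication reporter with no stimulus; test concentration not given here.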 The conditions noted are these: higher = more signal, called active from +8 up or from −8 down. (In antiviral work, replicon cells carry a viral genome segment that copies itself.)
The nature of assay [13]: Pseudomonas biofilm growth suppression – PAO1 strain, BacTiter-Glo luminescence, LB-PBS, primary screen (AID 1144). To be noted: P. aeruginosa PAO1 biofilm, 12 h, higher = more signal.
Assay [14] in a line: basal CRE-LacZ reporter activity in PC12 – cell-based, unstimulated, primary screen (AID 1145). The conditions noted are these: no forskolin, luminescence, 4.5 h, higher = more signal, called active from +8 up or from −8 down.
Assay [15] can be described thus: forskolin-driven CRE-LacZ activity in PC12 – cell-based, CRE-LacZ reporter, forskolin-stimulated, primary screen (AID 1146).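 Note: PC12 cells with 6xCRE LacZ reporter stimulated by forskolin 10 µM; beta-galactosidase reporter signal reflecting CREB driven transcription.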 To be noted: luminescence, 4.5 h, higher = more signal, called active from +8 up or from −8 down.
The target in assay [16] is Streptavidin (Streptomyces avidinii) (UniProt P22629). Nature of the assay: compounds binding control protein streptavidin – biophysical, small-molecule microarray, 635/667 nm fluorescence, artefact control for SMM compound annotation, primary screen (AID 1147).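 Note: signal reflects streptavidin binding to arrayed compounds as a control protein.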 To be noted: higher = more signal.
Sequence of Streptavidin (Streptomyces avidinii) (P22629 whole entry, looked up): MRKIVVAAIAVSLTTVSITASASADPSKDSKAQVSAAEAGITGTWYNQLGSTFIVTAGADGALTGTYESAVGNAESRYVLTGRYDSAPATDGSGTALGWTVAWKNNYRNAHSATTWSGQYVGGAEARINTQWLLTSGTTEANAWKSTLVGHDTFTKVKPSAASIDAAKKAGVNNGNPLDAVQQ
A short description of assay [17]: probe aInhba binding on compound microarray – biochemical, small-molecule microarray, 635/667 nm fluorescence, primary screen (AID 1148).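 Note: score merges 667nm spot fluorescence with signal-to-noise for antibody binding to printed compounds.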 The conditions noted are these: higher = more signal.
Assay [18] addresses Torsin-1A (Homo sapiens) (UniProt O14656). Nature of the assay: TOR1A wild-type binding on microarray – cell lysate, small-molecule microarray, lysate, 635/667 nm, primary screen (AID 1149). The conditions noted are these: COS7 hTOR1A-WT lysate, 635 nm fluorescence, higher = more signal.
For assay [19] the target is unchanged. As to the kind of experiment: torsin A mutant lysate binding on microarrays – cell lysate, small-molecule microarray, COS7 lysate, 635/667 nm fluorescence, primary screen (AID 1150).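 Note: score pools 667 nm emission and signal to noise measuring lysate protein binding.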 To be noted: COS7 hTOR1A mutant lysate, 635 nm fluorescence, higher = more signal.
Assay [20] has as its system Sonic hedgehog protein (Shh). As to the kind of experiment: Sonic hedgehog microarray binding compounds – biochemical, small-molecule microarray, 635/667 nm fluorescence, primary screen (AID 1151).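 Note: Shh protein binding to compounds spotted on small-molecule microarray slides; score combines spot fluorescence intensity with signal-to-noise across triplicate slides.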 The conditions noted are these: 635 nm fluorescence, higher = more signal.

Activity calls are given as the source filed them. Unless noted, the rule behind the calls is not given here.

Sequence of Torsin-1A (Homo sapiens) (O14656 whole entry, looked up): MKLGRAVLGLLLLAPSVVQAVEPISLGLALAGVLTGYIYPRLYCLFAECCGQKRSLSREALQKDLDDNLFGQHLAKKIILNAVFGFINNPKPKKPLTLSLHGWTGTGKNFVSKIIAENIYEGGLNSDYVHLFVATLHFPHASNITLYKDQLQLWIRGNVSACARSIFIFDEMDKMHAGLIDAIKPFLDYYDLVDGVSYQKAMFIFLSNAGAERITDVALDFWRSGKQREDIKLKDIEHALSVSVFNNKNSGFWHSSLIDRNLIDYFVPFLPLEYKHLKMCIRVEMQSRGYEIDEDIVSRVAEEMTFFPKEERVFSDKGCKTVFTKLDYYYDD
Sequence of Luciferin 4-monooxygenase (Photinus pyralis) (P08659 whole entry, looked up): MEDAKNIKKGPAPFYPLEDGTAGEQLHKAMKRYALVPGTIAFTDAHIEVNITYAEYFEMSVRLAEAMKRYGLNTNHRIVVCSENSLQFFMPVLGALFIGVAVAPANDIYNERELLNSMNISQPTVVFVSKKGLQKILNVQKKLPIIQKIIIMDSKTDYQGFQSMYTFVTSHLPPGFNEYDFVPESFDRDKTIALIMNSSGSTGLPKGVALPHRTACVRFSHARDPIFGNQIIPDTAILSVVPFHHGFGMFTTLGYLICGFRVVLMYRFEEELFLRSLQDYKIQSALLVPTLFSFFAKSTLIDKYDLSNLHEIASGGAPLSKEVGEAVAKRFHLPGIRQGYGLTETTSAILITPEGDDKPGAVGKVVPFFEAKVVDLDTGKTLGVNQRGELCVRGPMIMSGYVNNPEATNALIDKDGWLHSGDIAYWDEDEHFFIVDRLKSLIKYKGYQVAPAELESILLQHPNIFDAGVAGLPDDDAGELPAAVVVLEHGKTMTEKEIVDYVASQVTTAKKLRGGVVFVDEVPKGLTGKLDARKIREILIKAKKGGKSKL

Take `CCc1cccc(NC(=O)O[C@H]2[C@H](OC(=O)Nc3ccc4c(c3)OCO4)[C@@H](OC(=O)Nc3ccc4c(c3)OCO4)[C@@H](OC)O[C@@H]2CO)c1`: the composite z-score in [1] is 0.646; in assay [2] it was 1.25; in assay [3], -0.106; in [4] it was 0.992; in [5] it was 1.03; in assay [6], 0.528. Besides, the composite z-score was 1.36 in assay [8]; 0.809 in [9]; 0.546 in assay [11]; 1.28 in assay [16]; 0.0073 in assay [17]; 1.14 in assay [18]. Besides, the values for the composite z-score in assay [19] and in assay [20] were 0.731 and 1.76, respectively. The z-score in assay [7] was -0.321; in assay [10] it was -7.34 (inactive); in [12], -3.35 (inactive); in assay [13], -1.21 (inactive); in [14] it was 0.101 (inactive); in [15], -0.684 (inactive).
With `CCOC(=O)[C@H](Cc1ccccc1)NC(=O)CCC1CC(OC(=O)NCc2ccc3c(c2)OCO3)CC2(CCCC(COC(=O)NCc3cccc(C(F)(F)F)c3)O2)O1` (stereo not given in full), the composite z-score is 1 in assay [1]; 0.355 in assay [2]; -0.15 in assay [3]; -0.416 in assay [4]; 0.916 in [5]; 1.01 in assay [6]. Also, the composite z-score is 0.955 in [8]; 0.229 in [9]; -0.0271 in [11]; 0.0284 in [16]; 0.0448 in assay [17]; 0.0337 in assay [18]. In addition, the composite z-score worked out at 0.134 in assay [19] and 1.17 in assay [20]. For the same molecule, the z-score in assay [7] is -0.659; in [10] it was 0.794 (inactive); in assay [12], -2.72 (inactive); in [13], -0.518 (inactive); in assay [14] it was -0.618 (inactive); in assay [15] it was -0.0205 (inactive).
For `C[C@@H](c1ccccc1)N1C(=O)[C@H]2[C@H]3[C@H](O)[C@H](O)CC(=NNC(=O)OCc4ccccc4)[C@H]3CC[C@H]2C1=O`, the composite z-score is 0.496 in assay [1]; -0.387 in [2]; -0.048 in assay [3]; 0.253 in assay [4]; -0.351 in assay [5]; 0.0573 in assay [6]. Further, the composite z-score in [8] was -0.211; in assay [9], -0.105; in assay [11] it was 0.15; in assay [16], 0.0456; in [17] it was -0.317; in assay [18] it was -0.184. The composite z-score was -0.289 in assay [19] and -0.108 in assay [20]. Also, the z-score in assay [7] was -0.118; in assay [10] it was 0.502 (inactive); in [12] it was -0.0242 (inactive); in [13] it was 0.158 (inactive); in assay [14] it was 0.423 (inactive); in [15] it was -0.0874 (inactive).
In the case of `CCOC(=O)[C@H](CC(C)C)NC(=O)CCC1CC(OC(=O)NCc2cccc3ccccc23)CC2(CCCC(COC(=O)NCCN3CCOCC3)O2)O1` (stereo not given in full), the composite z-score came out at 0.804 in assay [1]; 1.17 in assay [2]; 0.465 in assay [3]; 0.356 in assay [4]; 0.68 in assay [5]; 0.685 in assay [6]. Besides, the composite z-score in [8] is 0.551; in assay [9], 0.255; in [11] it was 0.201; in assay [16], 0.308; in [17], -0.0494; in assay [18], 0.0423. The composite z-score in assay [19] worked out at 0.765; in [20], 0.717. Besides, the z-score was 0.154 in assay [7]; 1.03 (inactive) in assay [10]; -0.293 (inactive) in [12]; -0.677 (inactive) in assay [13]; -0.164 (inactive) in assay [14]; 1.14 (inactive) in [15].
On to `CCCNC(=O)OC[C@H]1O[C@H](CCON=C[C@@H](OC)[C@H](C)C=CCC(=O)OC)C=C[C@@H]1Oc1ccc(OC)cc1`, for which the composite z-score in assay [1] is 2.2; in [2], -0.0259; in [3], -0.0322; in assay [4], 0.325; in [5], 0.0998; in assay [6], 0.109. Further, the composite z-score was 0.548 in assay [8]; 0.183 in assay [9]; -0.0615 in assay [11]; -0.351 in assay [16]; -0.206 in assay [17]; 0.525 in assay [18]. The composite z-score turned out to be 0.422 in assay [19] and 1.05 in assay [20]. The z-score in assay [7] is 0.139; in [10], -0.276 (inactive); in assay [12], -0.444 (inactive); in assay [13] it was 1.18 (inactive); in [14], 3.46 (inactive); in [15], 0.963 (inactive).
